By inhibition is commonly meant the drop in the measured response relative to a control, in per cent.

SMILES strings stand for the structures. Values without a mark were called inactive. The source made the active and inactive calls. Rule as the data show it, unless noted: active = inhibition above about 25%; inactive = the rest.

The target of one experiment is Nuclear receptor coactivator 1 (Homo sapiens) (UniProt Q15788). The experiment is described as follows: NCOA1 GAL4-fusion reporter inhibition – cell-based, luminescence, quadruplicate, confirmation (AID 588820;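 active = mean inhibition above 46.68%, the untreated control wells mean plus 3 SD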;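 also: 0% = DMSO wells and 100% = gossypol 36 µM treated wells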). The note with it: HEK293 GAL4-SRC1 luciferase reporter, at 3.6 µM, stronger effect = higher value. For orientation: Reporter assays use an easily measured gene product as a stand-in for the process of interest.
Chain of Nuclear receptor coactivator 1 (Homo sapiens) (Q15788 whole entry, looked up, the tested form may be a part): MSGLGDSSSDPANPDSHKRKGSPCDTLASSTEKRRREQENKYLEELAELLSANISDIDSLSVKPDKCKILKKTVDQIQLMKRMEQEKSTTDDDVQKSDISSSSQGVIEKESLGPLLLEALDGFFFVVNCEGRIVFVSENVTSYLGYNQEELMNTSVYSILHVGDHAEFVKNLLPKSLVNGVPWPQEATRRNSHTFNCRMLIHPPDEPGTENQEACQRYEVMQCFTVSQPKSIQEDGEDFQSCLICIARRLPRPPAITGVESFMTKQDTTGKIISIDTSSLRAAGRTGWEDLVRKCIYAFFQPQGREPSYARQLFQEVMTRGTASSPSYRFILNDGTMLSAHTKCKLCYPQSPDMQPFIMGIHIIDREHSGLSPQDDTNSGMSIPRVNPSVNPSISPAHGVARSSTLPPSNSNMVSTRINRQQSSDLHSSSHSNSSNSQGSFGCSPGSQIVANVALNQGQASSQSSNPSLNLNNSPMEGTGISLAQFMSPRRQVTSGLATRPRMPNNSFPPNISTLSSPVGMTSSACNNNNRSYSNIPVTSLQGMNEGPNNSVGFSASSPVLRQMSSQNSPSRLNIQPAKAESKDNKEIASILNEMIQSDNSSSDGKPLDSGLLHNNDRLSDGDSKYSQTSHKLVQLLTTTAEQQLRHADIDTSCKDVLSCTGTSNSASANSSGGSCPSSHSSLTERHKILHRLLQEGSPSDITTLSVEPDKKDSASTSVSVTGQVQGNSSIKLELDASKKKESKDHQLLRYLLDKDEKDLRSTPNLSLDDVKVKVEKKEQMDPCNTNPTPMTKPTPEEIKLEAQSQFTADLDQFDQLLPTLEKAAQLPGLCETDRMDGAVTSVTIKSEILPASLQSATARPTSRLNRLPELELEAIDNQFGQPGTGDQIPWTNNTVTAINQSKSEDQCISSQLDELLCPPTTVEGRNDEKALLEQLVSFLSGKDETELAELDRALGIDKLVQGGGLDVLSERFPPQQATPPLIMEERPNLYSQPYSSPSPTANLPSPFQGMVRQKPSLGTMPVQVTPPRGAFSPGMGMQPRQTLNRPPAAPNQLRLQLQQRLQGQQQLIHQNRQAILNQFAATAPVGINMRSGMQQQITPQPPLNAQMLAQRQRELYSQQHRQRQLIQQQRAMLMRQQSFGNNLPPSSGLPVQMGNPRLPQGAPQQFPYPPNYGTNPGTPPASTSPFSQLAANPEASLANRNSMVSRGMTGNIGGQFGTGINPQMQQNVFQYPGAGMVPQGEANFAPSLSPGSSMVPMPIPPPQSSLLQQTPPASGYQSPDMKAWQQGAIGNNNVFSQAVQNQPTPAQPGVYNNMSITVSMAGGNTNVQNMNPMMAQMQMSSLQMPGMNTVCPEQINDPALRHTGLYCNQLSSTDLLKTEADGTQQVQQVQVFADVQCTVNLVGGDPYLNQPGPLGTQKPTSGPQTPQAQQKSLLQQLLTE
Consider `N=c1c2c(n(Cc3ccc(F)cc3)c3c1CCC3)CCCC2`, for which the inhibition is 13.6%.

Regarding `Cc1nc(N)nc(N)c1/C=C/C(C)(C)c1ccc(Cl)cc1`, the inhibition was 62.2% (active).

For `COCCn1c(C)cc(C(=O)COC(=O)c2ccccc2Br)c1C`, the inhibition was 46.2%.

For the molecule `CC(=O)c1cccc(N=c2scc(-c3ccc(S(=O)(=O)N4CCOCC4)cc3)n2CCO)c1`, the inhibition was -14.3%.

Take `CC(=NNC(=S)N1CC2CCC(CC2)C1)c1ccccn1`: the inhibition was 1.55%.

As for `O=C(N/N=C/c1ccc[nH]1)c1ccc(COc2cccc3cccnc23)cc1`, the inhibition is 0.58%.

Test system in a further experiment: not listed separately
The experiment is described as follows: repression of VP16-driven luciferase reporter – cell-based, luminescence, high throughput, counter-screen for SRC1 inhibitor project (AID 588824). As to conditions: cell-based VP16 transactivation luciferase luminescence; at 3.6 µM; stronger effect = higher value.
As for `N=c1ccn(CC(=O)c2ccc(-c3ccccc3)cc2)cc1`, the inhibition was 57.5% (active).

With `C(=NNc1ccc2ccccc2n1)c1ccccn1`, the inhibition was -33.3%.

Take `CC(=NNC(=S)Nc1ccc(C)cc1)c1ccccn1`: the inhibition was 66% (active).

`Cc1cc(-c2nnc(SCC(=O)Nc3ccccc3C(F)(F)F)o2)c(C)n1-c1ccccc1`: the inhibition is -22.9%.

As to `CCC(=O)NC(c1ccc(Cl)cc1Cl)c1ccc2cccnc2c1O` (stereo unspecified), the inhibition was 51.3% (active).

`CCOc1ccc(C(=O)Nc2cnn(Cc3ccc(Cl)c(Cl)c3)c2)cc1`: the inhibition is 36.8% (active).

As for `Cc1ccc(-n2c(-c3ccccc3)c[n+]3c2CCc2ccccc2-3)c(C)c1`, the inhibition was 69.4% (active).

Turning to `CC1Cc2cc(-c3csc(NC(=O)Cc4cccs4)n3)ccc2N1S(C)(=O)=O` (stereo unspecified), the inhibition is 57.8% (active).

As to `Cc1ccc2nc(NC(=O)CSCC(=O)OCC(=O)c3ccccc3)sc2c1`, the inhibition was 30.5% (active).

For the molecule `O=c1[nH]cnc2c1nnn2C1OC(CO)C(O)C1O` (stereo unspecified), the inhibition is 17%.

Regarding `Cc1cccc(-n2c(N)c(-c3nc4ccccc4n3C)c3nc4ccccc4nc32)c1`, the inhibition was -15.4%.

As for `CN(C)c1ccc(/C=C/c2ccc3ccccc3[n+]2C)cc1`, the inhibition was 74.3% (active).

For the molecule `COc1ccc(C(=O)Nc2cnn(Cc3ccc(Cl)cc3)c2)cc1OC`, the inhibition was 51% (active).

Regarding `CCOC(=O)c1cc2c(=Cc3ccc(N(C)C)cc3)c3ccccc3n2[n+]1C`, the inhibition was 59.5% (active).

As for `COc1cc(C2c3cc4c(cc3C(OC3OC5COC(c6cccs6)OC5C(O)C3O)C3COC(=O)C23)OCO4)cc(OC)c1O` (stereo unspecified), the inhibition is -26.7%.

On to `CCc1nc(N)nc(N)c1-c1ccc(N(C)Cc2ccccc2)c([N+](=O)[O-])c1`, for which the inhibition was 60.4% (active).

With `Cc1ccc(S(=O)(=O)Nc2ccccc2C(=O)Nc2nc(-c3ccc(F)cc3)cs2)cc1`, the inhibition is 37% (active).

As to `COc1ccc(NC(=O)c2sc(=O)n(Cc3cccc(C(F)(F)F)c3)c2C)cc1OC`, the inhibition was 52.7% (active).

Take `CC#CC[N+](C)(C)CCCCCCCCCCCC`: the inhibition is 32.1% (active).

For the molecule `Cc1cccc2cc(-c3ccccc3)c(-c3ccccc3)c[n+]12`, the inhibition was 40.4% (active).

For `CCN(CC)c1ccc(/C=C/c2ccc3ccc(OC)cc3[n+]2CC)cc1`, the inhibition is 74.5% (active).

`Cc1cc(/C=C2\Sc3ccccc3N2C)cc(C)[n+]1CC1CCCO1` (stereo unspecified): the inhibition was 75.3% (active).

`CC(C)CCCCCCCCCCCCC(=O)NCC(=O)NC1C(O)C(O)C(Nc2ncnc3nc[nH]c23)OC1C(O)CO` (stereo unspecified): the inhibition is 95.4% (active).

Regarding `O=C1NC(=O)C(c2ccc(F)cc2)N1` (stereo unspecified), the inhibition was -5.94%.

As to `CCN(CC)c1ccc(/C=C/c2cccc[n+]2C)c(OC)c1`, the inhibition was 77.1% (active).

On to `CCc1ccc(/C=C/c2c[nH]c3ccccc23)[n+](CC)c1`, for which the inhibition is 58% (active).

For `NC(=O)c1cc([N+](=O)[O-])ccc1NCc1ccc(O)cc1`, the inhibition was 30% (active).

For the molecule `CCN(CC)CCCNc1nc2ccccc2c2[nH]c3ccc(OC)cc3c12`, the inhibition is 48.8% (active).

For the molecule `CC1=NN(c2nc3ccccc3[nH]2)C(=O)C1Cc1ccccc1` (stereo unspecified), the inhibition is 67.5% (active).

In the case of `Nc1nc(N)c2c(ccc3c2ccn3Cc2cccc([N+](=O)[O-])c2)n1`, the inhibition was 40.8% (active).

On to `CCN1/C(=C/c2ccc3cc(C)ccc3[n+]2CC)Sc2ccccc21`, for which the inhibition was 80.2% (active).

Turning to `CC(C)(C)c1ccc(-c2cn(-c3ccc(Br)cc3)c3[n+]2CCCS3)cc1`, the inhibition was 61% (active).

On to `COc1ccc(C2=Nn3c([n+](C)c4ccccc43)SC2)cc1`, for which the inhibition was 66.5% (active).

As for `CCOC(=O)C(C(C)=O)c1c(Br)c(O)c(O)c2c(C(=O)c3ccc(C)cc3)coc12` (stereo unspecified), the inhibition was 31.2% (active).

As to `N=c1c2c(n(Cc3ccc(F)cc3)c3c1CCC3)CCCC2`, the inhibition was 48% (active).

Turning to `Cc1nc(N)nc(N)c1/C=C/C(C)(C)c1ccc(Cl)cc1`, the inhibition was 28.5% (active).

In the case of `COCCn1c(C)cc(C(=O)COC(=O)c2ccccc2Br)c1C`, the inhibition is 36.7% (active).

Take `CC(=O)c1cccc(N=c2scc(-c3ccc(S(=O)(=O)N4CCOCC4)cc3)n2CCO)c1`: the inhibition is 49.4% (active).

As to `CC(=NNC(=S)N1CC2CCC(CC2)C1)c1ccccn1`, the inhibition was 49.8% (active).

Regarding `O=C(N/N=C/c1ccc[nH]1)c1ccc(COc2cccc3cccnc23)cc1`, the inhibition was 66.5% (active).

Test system in the next experiment: not listed separately
The experiment can be described thus: StAR promoter reporter inhibitors, counter-screen for LRH-1 inverse agonist project, cell-based, luminescence, high throughput (AID 651611; in the data active = inhibition above about 28%). The note with it: StAR promoter luciferase reporter counterscreen, at 3.6 µM, stronger effect = higher value.
As to `N=c1ccn(CC(=O)c2ccc(-c3ccccc3)cc2)cc1`, the inhibition is 46.2% (active).

For `C(=NNc1ccc2ccccc2n1)c1ccccn1`, the inhibition is 65.4% (active).

Consider `CC(=NNC(=S)Nc1ccc(C)cc1)c1ccccn1`, for which the inhibition was 66.1% (active).

For `Cc1cc(-c2nnc(SCC(=O)Nc3ccccc3C(F)(F)F)o2)c(C)n1-c1ccccc1`, the inhibition is 28.2% (active).

Turning to `CCC(=O)NC(c1ccc(Cl)cc1Cl)c1ccc2cccnc2c1O` (stereo unspecified), the inhibition is 83.4% (active).

Take `CCOc1ccc(C(=O)Nc2cnn(Cc3ccc(Cl)c(Cl)c3)c2)cc1`: the inhibition is 39% (active).

Turning to `Cc1ccc(-n2c(-c3ccccc3)c[n+]3c2CCc2ccccc2-3)c(C)c1`, the inhibition was 57.4% (active).

With `CC1Cc2cc(-c3csc(NC(=O)Cc4cccs4)n3)ccc2N1S(C)(=O)=O` (stereo unspecified), the inhibition was 47.4% (active).

Consider `Cc1ccc2nc(NC(=O)CSCC(=O)OCC(=O)c3ccccc3)sc2c1`, for which the inhibition is 19.2%.

`O=c1[nH]cnc2c1nnn2C1OC(CO)C(O)C1O` (stereo unspecified): the inhibition was 69.7% (active).

In the case of `Cc1cccc(-n2c(N)c(-c3nc4ccccc4n3C)c3nc4ccccc4nc32)c1`, the inhibition is 8.3%.

In the case of `CN(C)c1ccc(/C=C/c2ccc3ccccc3[n+]2C)cc1`, the inhibition is 58.5% (active).

On to `COc1ccc(C(=O)Nc2cnn(Cc3ccc(Cl)cc3)c2)cc1OC`, for which the inhibition is 45% (active).

Take `CCOC(=O)c1cc2c(=Cc3ccc(N(C)C)cc3)c3ccccc3n2[n+]1C`: the inhibition is 49.3% (active).

Regarding `COc1cc(C2c3cc4c(cc3C(OC3OC5COC(c6cccs6)OC5C(O)C3O)C3COC(=O)C23)OCO4)cc(OC)c1O` (stereo unspecified), the inhibition was 73.9% (active).

For the molecule `CCc1nc(N)nc(N)c1-c1ccc(N(C)Cc2ccccc2)c([N+](=O)[O-])c1`, the inhibition is 71.8% (active).

Consider `Cc1ccc(S(=O)(=O)Nc2ccccc2C(=O)Nc2nc(-c3ccc(F)cc3)cs2)cc1`, for which the inhibition is 42.1% (active).

Turning to `COc1ccc(NC(=O)c2sc(=O)n(Cc3cccc(C(F)(F)F)c3)c2C)cc1OC`, the inhibition is 46% (active).

In the case of `CC#CC[N+](C)(C)CCCCCCCCCCCC`, the inhibition is 33% (active).

Turning to `Cc1cccc2cc(-c3ccccc3)c(-c3ccccc3)c[n+]12`, the inhibition is 18.2%.

`CCN(CC)c1ccc(/C=C/c2ccc3ccc(OC)cc3[n+]2CC)cc1`: the inhibition is 67.8% (active).

With `Cc1cc(/C=C2\Sc3ccccc3N2C)cc(C)[n+]1CC1CCCO1` (stereo unspecified), the inhibition was 77.8% (active).

Regarding `CC(C)CCCCCCCCCCCCC(=O)NCC(=O)NC1C(O)C(O)C(Nc2ncnc3nc[nH]c23)OC1C(O)CO` (stereo unspecified), the inhibition was 96.7% (active).

Take `O=C1NC(=O)C(c2ccc(F)cc2)N1` (stereo unspecified): the inhibition is 11%.

For `CCN(CC)c1ccc(/C=C/c2cccc[n+]2C)c(OC)c1`, the inhibition was 73.3% (active).

In the case of `CCc1ccc(/C=C/c2c[nH]c3ccccc23)[n+](CC)c1`, the inhibition is 39.4% (active).

For the molecule `NC(=O)c1cc([N+](=O)[O-])ccc1NCc1ccc(O)cc1`, the inhibition was 48.6% (active).

With `CCN(CC)CCCNc1nc2ccccc2c2[nH]c3ccc(OC)cc3c12`, the inhibition is 30.1% (active).

Turning to `CC1=NN(c2nc3ccccc3[nH]2)C(=O)C1Cc1ccccc1` (stereo unspecified), the inhibition was 70.3% (active).

For `Nc1nc(N)c2c(ccc3c2ccn3Cc2cccc([N+](=O)[O-])c2)n1`, the inhibition was 72.6% (active).

`CCN1/C(=C/c2ccc3cc(C)ccc3[n+]2CC)Sc2ccccc21`: the inhibition is 72.2% (active).

As for `CC(C)(C)c1ccc(-c2cn(-c3ccc(Br)cc3)c3[n+]2CCCS3)cc1`, the inhibition is 47.8% (active).

Consider `COc1ccc(C2=Nn3c([n+](C)c4ccccc43)SC2)cc1`, for which the inhibition is 59.1% (active).

In the case of `CCOC(=O)C(C(C)=O)c1c(Br)c(O)c(O)c2c(C(=O)c3ccc(C)cc3)coc12` (stereo unspecified), the inhibition was 60.4% (active).

On to `N=c1c2c(n(Cc3ccc(F)cc3)c3c1CCC3)CCCC2`, for which the inhibition is 41.4% (active).

With `Cc1nc(N)nc(N)c1/C=C/C(C)(C)c1ccc(Cl)cc1`, the inhibition is 78.5% (active).

As to `COCCn1c(C)cc(C(=O)COC(=O)c2ccccc2Br)c1C`, the inhibition was 57.1% (active).

With `CC(=O)c1cccc(N=c2scc(-c3ccc(S(=O)(=O)N4CCOCC4)cc3)n2CCO)c1`, the inhibition was 35.2% (active).

In the case of `CC(=NNC(=S)N1CC2CCC(CC2)C1)c1ccccn1`, the inhibition is 59.4% (active).

As for `O=C(N/N=C/c1ccc[nH]1)c1ccc(COc2cccc3cccnc23)cc1`, the inhibition is 86% (active).
